The values below come from PubChem BioAssay (NCATS).

Where “and” joins values, the source holds several entries; their conditions need not be identical. Identical values can stand only once. Records with an inconclusive call do not appear. Calls of active or inactive are those of the source. The call rests on the fitted dose curve; in most records, active means well fitted inhibition curve with a large enough effect; inconclusive means small, poorly fitted or top-dose-only effect; inactive means flat fitted curve, though single readings scatter.
On the % scale 0 is the no-effect control and ±100 the full control effect.

The test system of the test is KB-3-1. Briefly: Cytotoxic Profiling of Annotated Libraries Using Quantitative High-Throughput Screening (AID 1296008). Further: nearly all actives have a fitted effect of over 60% in size. The note with it: Five cell lines viability, CellTiter-Glo ATP luminescence, 48-72 h; max response: hits give low values. A digest of the protocol: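 Cytotoxicity was measured as CellTiter-Glo ATP luminescence, read after 10 min at room temperature. Compound treatment of the cells lasted 48 or 72 hr at 37 degrees Celsius in a qHTS format.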
(ATP-based viability assays read luminescence as a measure of living cells.)
Consider `CC(C)CN(C[C@@H](O)[C@H](Cc1ccccc1)NC(=O)O[C@@H]1CCOC1)S(=O)(=O)c1ccc(N)cc1`, for which the max response was 0.899% (inactive).
With `Oc1cccc(O)c1O` the figure was 0.0163% (inactive); with `Nc1nc(/C(=C/CC(=O)O)C(=O)N[C@@H]2C(=O)N3C(C(=O)O)=CCS[C@H]23)cs1`, -7.11% (inactive); with `Cc1ncc(C[n+]2csc(CCOP(=O)(O)O)c2C)c(N)n1`, -2.14% (inactive).
Consider `CCCc1nc(C(C)(C)O)c(C(=O)OCc2oc(=O)oc2C)n1Cc1ccc(-c2ccccc2-c2nn[nH]n2)cc1`, for which the max response is -0.562% (inactive).
With `CNC(=O)c1c(I)c(C(=O)NCC(=O)Nc2c(I)c(C(=O)O)c(I)c(C(=O)NCCO)c2I)c(I)c(N(C)C(C)=O)c1I` the figure was 10% (inactive); with `S=C1SCN(Cc2ccccc2)CN1Cc1ccccc1`, 37.7% (inactive).
Then `C[N+]1(C)[C@@H]2CC(OC(=O)C(O)(c3cccs3)c3cccs3)C[C@H]1[C@@H]1O[C@@H]12` (stereo not given in full), with -8.8% (inactive); and `CC(C)=CCC/C(C)=C/CC/C(C)=C/CC/C=C(\C)CC/C=C(\C)CCC=C(C)C`, with 6.34% (inactive) and -6.32% (inactive).
Then `COc1ccc(C(=O)CCC(=O)O)c2ccccc12`, with -0.566% (inactive); and `O=C(O)CCC/C=C\C[C@@H]1[C@@H](/C=C/[C@@H](O)COc2cccc(Cl)c2)[C@H](O)C[C@@H]1O`, with -2.7% (inactive); and `CNC(=O)C[C@@H](N)C(=O)N[C@@H](C(=O)N[C@@H]1C(=O)N2[C@@H]1SC(C)(C)[C@@H]2C(=O)O)c1ccc(O)cc1`, with -18.5% (inactive).
On to `O=P(O)(O)OP(=O)(O)O`, for which the max response is -8.71% (inactive).
In the case of `c1ccc2c(c1)OCC(CN1CCCCC1)O2` (stereo not given), the max response was -16% (inactive).
Then `C[C@H](CCC(=O)O)[C@H]1CC[C@H]2[C@@H]3CC[C@@H]4C[C@H](O)CC[C@]4(C)[C@H]3C[C@H](O)[C@]12C`, with -0.187% (inactive); and `CCCCCCCCCCCCCCCC(=O)OC[C@H](COP(=O)([O-])OCC[N+](C)(C)C)OC(=O)CCCCCCCCCCCCCCC`, with -12.2% (inactive); and `CO[C@H]1C=CO[C@@]2(C)Oc3c(C)c(O)c4c(O)c(cc(O)c4c3C2=O)NC(=O)/C(C)=C\C=C/[C@H](C)[C@H](O)[C@@H](C)[C@@H](O)[C@@H](C)[C@H](OC(C)=O)[C@@H]1C`, with -3.21% (inactive).
With `COC1=C(OC)C(=O)C(C/C=C(\C)CC/C=C(\C)CC/C=C(\C)CC/C=C(\C)CC/C=C(\C)CC/C=C(\C)CC/C=C(\C)CC/C=C(\C)CC/C=C(\C)CCC=C(C)C)=C(C)C1=O` the figure was -15.4% (inactive); with `CN1C(=O)OC(C)(C)C1=O`, 3.96% (inactive).
Then `CC(CN1c2ccccc2Sc2cccnc21)N(C)C` (stereo not given), with -2.53% (inactive).
With `CC1=C[C@H](O)CC(C)(C)[C@H]1/C=C/C(C)=C/C=C/C(C)=C/C=C/C=C(C)/C=C/C=C(C)/C=C/C1=C(C)C[C@@H](O)CC1(C)C`, the max response is -11% (inactive).
Then `CC12CCC(C[N+](C)(CCC[N+](C)(C)C)C1)C2(C)C` (stereo not given), with -0.0096% (inactive); and `CCCCC(CC)COS(=O)(=O)O` (stereo not given), with -16.9% (inactive); and `CC(=O)c1ccc2c(c1)N(CCCN1CCN(CCO)CC1)c1ccccc1S2`, with 1.1% (inactive).
With `CO/N=C(/C(=O)N[C@@H]1C(=O)N2C(C(=O)O)=C(COC(N)=O)CS[C@H]12)c1ccco1` the figure was -4.54% (inactive) and -18.4% (inactive); with `CCCCC[C@H](O)/C=C/[C@H]1[C@H](O)CC(=O)[C@@H]1C/C=C\CCCC(=O)O`, 7.78% (inactive); with `OC[C@H]1O[C@@H](O[C@H]2[C@H](O)[C@@H](O)[C@H](O)O[C@@H]2CO)[C@H](O)[C@@H](O)[C@@H]1O`, 4.72% (inactive).
With `CCOC(=O)Cc1ccc(-c2ccccc2)cc1` the figure was 6.55% (inactive).
Consider `N=C(N)c1ccc(/C=C/c2ccc(C(=N)N)cc2O)cc1`, for which the max response is -19% (inactive).
Then `O=P(O)(O)O`, with 2.99% (inactive); and `CN[C@@H]1[C@@H](O)[C@@H](O[C@@H]2[C@@H](O)[C@H](O[C@H]3O[C@H](CN)[C@@H](O)[C@H](O)[C@H]3O)[C@@H](N)C[C@H]2NC(=O)C(O)CN)OC[C@]1(C)O` (stereo not given in full), with 36% (inactive); and `O=C(NCCNCC(O)COc1ccc(O)cc1)N1CCOCC1` (stereo not given), with 1.66% (inactive).
Turning to `COc1ccc(C[C@H](C)NC[C@@H](O)c2ccc(O)c(NC=O)c2)cc1`, the max response is 5.8% (inactive).
Then `CCN(CC)C(=O)[C@]1(c2ccccc2)C[C@@H]1CN`, with 6.62% (inactive).
With `O=S(=O)(O)CCCS(=O)(=O)O` the figure was 0.835% (inactive).
For `CCCCCCCCCCCCCCCCCC[N+](C)(C)CCC[Si](OC)(OC)OC`, the max response was 8.62% (inactive).
`O=C1CC[C@@H](C(=O)N[C@H]2C[C@@H]2c2ccccc2)N1`: the max response was -13% (inactive).
With `C[C@@H]1C[C@H]2[C@@H]3C[C@H](F)C4=CC(=O)C=C[C@]4(C)[C@@]3(Cl)[C@@H](O)C[C@]2(C)[C@H]1C(=O)COC(=O)C(C)(C)C` the figure was 41.6% (inactive); with `CCOC(=O)[C@H](CS)NCCN[C@@H](CS)C(=O)OCC`, 6.15% (inactive); with `OC[C@H]1OC([S-])[C@H](O)[C@@H](O)[C@@H]1O.[Au+]` (stereo not given in full), 5.78% (inactive).
